# Data: publication PMC11062922 (Nature Chemical Biology, 2023)
# Read-outs that look alike come from different tables or passages of the source.
# Experiments:
# Set-up in all cases: species or system human, MV4-11 + K-562 + COLO205 + SK-N-BE2 + OVCAR-8
# [1] = system: ACVR1; conditions: read-out: apparent Kd; compound concentrations: 100 nM and 1000 nM (sheet 'Samples'), CATDS: 0.26070115141914502; n = 1
# [2] = system: DDR2; conditions: read-out: apparent Kd; compound concentrations: 100 nM and 1000 nM (sheet 'Samples'), CATDS: 0.13771295119314; n = 1
# [3] = system: PDGFRB; conditions: read-out: apparent Kd; compound concentrations: 100 nM and 1000 nM (sheet 'Samples'), CATDS: 0.14028775258346299; n = 1
# [4] = system: PIK3CD; conditions: read-out: apparent Kd, n = 1
# [5] = system: RIPK2; conditions: read-out: apparent Kd; compound concentrations: 100 nM and 1000 nM (sheet 'Samples'), CATDS: 0.21478363135213999; n = 1
# [6] = system: ADCK3; conditions: read-out: apparent Kd, n = 1
# [7] = system: TAOK1; conditions: read-out: apparent Kd; compound concentrations:100 nM and 1000 nM (sheet 'Samples'); n = 1
# [8] = system: AKT3; conditions: read-out: apparent Kd; compound concentrations: 100 nM and 1000 nM (sheet 'Samples'), CATDS: 0.236310491034597; n = 1
# [9] = system: CDK13; conditions: read-out: apparent Kd; compound concentrations: 100 nM and 1000 nM (sheet 'Samples'), CATDS: 0.20413342280503199; n = 1
# [10] = system: NQO1; conditions: read-out: apparent Kd; compound concentrations: 100 nM and 1000 nM (sheet 'Samples'), CATDS: 0.22110563940730901; n = 1
# [11] = system: CSNK1A1; conditions: read-out: apparent Kd; compound concentrations: 100 nM and 1000 nM (sheet 'Samples'), CATDS: 0.108738920150242; n = 1
# [12] = system: CSNK1D; conditions: read-out: apparent Kd; compound concentrations: 100 nM and 1000 nM (sheet 'Samples'), CATDS: 0.110076630605661; n = 1
# [13] = system: CSNK1E; conditions: read-out: apparent Kd; compound concentrations: 100 nM and 1000 nM (sheet 'Samples'), CATDS: 0.12792065759961399; n = 1
# [14] = system: ILK; conditions: read-out: apparent Kd; compound concentrations: 100 nM and 1000 nM (sheet 'Samples'), CATDS: 9.4718278447494406E-2; n = 1
# [15] = system: LIMK1; conditions: read-out: apparent Kd, compound concentrations: 100 nM and 1000 nM (sheet 'Samples'), n = 1
# [16] = system: MAP2K2; conditions: read-out: apparent Kd; compound concentrations: 100 nM and 1000 nM (sheet 'Samples'), CATDS: 0.102896761563019; n = 1
# [17] = system: MAPK10; conditions: read-out: apparent Kd; compound concentrations: 100 nM and 1000 nM (sheet 'Samples'), CATDS: 5.09024054826294E-2; n = 1
# [18] = system: MAPK14; conditions: read-out: apparent Kd, compound concentrations: 100 nM and 1000 nM (sheet 'Samples'), n = 1
# [19] = system: MAPK9; conditions: read-out: apparent Kd; compound concentrations: 100 nM and 1000 nM (sheet 'Samples'), CATDS: 5.50671155445017E-2; n = 1
# [20] = system: MAPKAPK2; conditions: read-out: apparent Kd; compound concentrations: 100 nM and 1000 nM (sheet 'Samples'), CATDS: 5.16854933400041E-2; n = 1
# [21] = system: NNT; conditions: read-out: apparent Kd; compound concentrations: 100 nM and 1000 nM (sheet 'Samples'), CATDS: 4.6144486459290798E-2; n = 1
# [22] = system: PRKAG1; conditions: read-out: apparent Kd; compound concentrations: 100 nM and 1000 nM (sheet 'Samples'), CATDS: 9.6836813668462501E-2; n = 1
# [23] = system: VDAC3; conditions: read-out: apparent Kd; compound concentrations: 100 nM and 1000 nM (sheet 'Samples'), CATDS: 4.4921279998790198E-2; n = 1
# [24] = system: ADCK1; conditions: read-out: apparent Kd; compound concentrations: 100 nM and 1000 nM (sheet 'Samples'), CATDS: 6.3645310719154996E-2; n = 1
# [25] = system: FLT3; conditions: read-out: apparent Kd; compound concentrations: 100 nM and 1000 nM (sheet 'Samples'), CATDS: 0.35383441234921298; n = 1
# [26] = system: JAK2; conditions: read-out: apparent Kd; compound concentrations: 100 nM and 1000 nM (sheet 'Samples'), CATDS: 0.243308820463081; n = 1
# [27] = system: LYN; conditions: read-out: apparent Kd; compound concentrations: 100 nM and 1000 nM (sheet 'Samples'), CATDS: 6.5965838221970899E-2; n = 1
# [28] = system: MTOR; conditions: read-out: apparent Kd; compound concentrations: 100 nM and 1000 nM (sheet 'Samples'), CATDS: 8.3808219559409397E-2; n = 1
# [29] = system: PRKACG; conditions: read-out: apparent Kd; compound concentrations: 100 nM and 1000 nM (sheet 'Samples'), CATDS: 7.8396451474863002E-2; n = 1
# [30] = system: PRKDC; conditions: read-out: apparent Kd; compound concentrations: 100 nM and 1000 nM (sheet 'Samples'), CATDS: 6.9640678326095301E-2; n = 1
# [31] = system: RET; conditions: read-out: apparent Kd; compound concentrations: 100 nM and 1000 nM (sheet 'Samples'), CATDS: 7.1676948179133407E-2; n = 1
# [32] = system: T1, T10; conditions: read-out: apparent Kd; compound concentrations: 100 nM and 1000 nM (sheet 'Samples'), CATDS: 5.8337212061708103E-2; n = 1
# T1 construct: gene NAT10
# [33] = compound concentrations:100 nM and 1000 nM (sheet 'Samples')
compound,measurement,setting,value
COC(=O)c1cncc(/C=C/c2c(C)cc(O)cc2C)c1 [GW406731X],potency estimated from few doses,[1],403 nM
same,potency estimated from few doses,[2],2520 nM
same,potency estimated from few doses,[3],2330 nM
same,potency estimated from few doses,"[4]; compound concentrations: 100 nM and 1000 nM (sheet 'Samples'), CATDS: 0.471997589985167",143 nM
same,potency estimated from few doses,[5],621 nM
COc1cc2ncn(-c3cc(OCC4CCCCC4)c(C(N)=O)s3)c2cc1OC [GSK204559A],potency estimated from few doses,[6]; [33],1060 nM
same,potency estimated from few doses,[4]; [33],190 nM
same,potency estimated from few doses,[7],1460 nM
Cc1ccc(C)c(NC(=O)NC2CCN(c3ccnc(Nc4ccc(F)cc4)n3)C2)c1 (stereo not drawn) [GSK1379720A],potency estimated from few doses,"[6]; compound concentrations: 100 nM and 1000 nM (sheet 'Samples'), CATDS: 0.42611261301479197",388 nM
same,potency estimated from few doses,[8],1130 nM
same,potency estimated from few doses,[9],1630 nM
same,potency estimated from few doses,[10],1330 nM
FC(F)(F)c1ccc(/C=C/c2cncnc2Nc2ccc3[nH]c(Cc4ccccc4)nc3c2)cc1 [GW709199X],potency estimated from few doses,"[6]; compound concentrations: 100 nM and 1000 nM (sheet 'Samples'), CATDS: 1",456 nM
Cl.Fc1ccc(-c2nc3n(c2-c2ccncc2)CCS3)cc1 [SKF-86002-A2],potency estimated from few doses,"[6]; compound concentrations: 100 nM and 1000 nM (sheet 'Samples'), CATDS: 0.13841841759658599",74.5 nM
same,potency estimated from few doses,[11],113 nM
same,potency estimated from few doses,[12],110 nM
same,potency estimated from few doses,[13],84.8 nM
same,potency estimated from few doses,[14],148 nM
same,potency estimated from few doses,[15]; CATDS: 4.5083762748743803E-2,1770 nM
same,potency estimated from few doses,[16],125 nM
same,potency estimated from few doses,[17],946 nM
same,potency estimated from few doses,[18]; CATDS: 0.11352717514973699,104 nM
same,potency estimated from few doses,[19],681 nM
same,potency estimated from few doses,[20],885 nM
same,potency estimated from few doses,[21],1550 nM
same,potency estimated from few doses,[22],141 nM
same,potency estimated from few doses,[23],1810 nM
CN(c1ccc(NC(=O)Nc2cc(C(F)(F)F)ccc2F)cc1)c1ccnc(Nc2ccc(S(N)(=O)=O)cc2)n1 [GW809893X],potency estimated from few doses,[24],1370 nM
same,potency estimated from few doses,[25],36.1 nM
same,potency estimated from few doses,[26],65 nM
same,potency estimated from few doses,[15]; CATDS: 6.0612482504371901E-2,1630 nM
same,potency estimated from few doses,[27],1210 nM
same,potency estimated from few doses,[18]; CATDS: 7.0797769182365994E-2,973 nM
same,potency estimated from few doses,[28],610 nM
same,potency estimated from few doses,"[4]; compound concentrations: 100 nM and 1000 nM (sheet 'Samples'), CATDS: 0.184193400818676",107 nM
same,potency estimated from few doses,[29],728 nM
same,potency estimated from few doses,[30],1020 nM
same,potency estimated from few doses,[31],938 nM
same,potency estimated from few doses,[32],1880 nM
